# Bioassay records (PubChem BioAssay)
# Shown are actives, neighbours in structure and some others; about 1.6% of the full set was active somewhere.
# KCNQ2 block – rat KCNQ2 potassium channel inhibitors, primary screen, cell-based, CHO-K1, FluxOR thallium flux, B-score; Potassium voltage-gated channel subfamily KQT member 2 (Rattus norvegicus), O88943; 310,000 compounds, 1.1% hits; B-score at 10 µM; 20 min; active compounds read low; AID 2156, 2009;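 active = fluorescence ratio B-score at most minus 3 library SDs, with starting brightness B-score within 2 library SDs, cut at about -5.5 in these data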
# Target sequence (O88943 whole entry, looked up): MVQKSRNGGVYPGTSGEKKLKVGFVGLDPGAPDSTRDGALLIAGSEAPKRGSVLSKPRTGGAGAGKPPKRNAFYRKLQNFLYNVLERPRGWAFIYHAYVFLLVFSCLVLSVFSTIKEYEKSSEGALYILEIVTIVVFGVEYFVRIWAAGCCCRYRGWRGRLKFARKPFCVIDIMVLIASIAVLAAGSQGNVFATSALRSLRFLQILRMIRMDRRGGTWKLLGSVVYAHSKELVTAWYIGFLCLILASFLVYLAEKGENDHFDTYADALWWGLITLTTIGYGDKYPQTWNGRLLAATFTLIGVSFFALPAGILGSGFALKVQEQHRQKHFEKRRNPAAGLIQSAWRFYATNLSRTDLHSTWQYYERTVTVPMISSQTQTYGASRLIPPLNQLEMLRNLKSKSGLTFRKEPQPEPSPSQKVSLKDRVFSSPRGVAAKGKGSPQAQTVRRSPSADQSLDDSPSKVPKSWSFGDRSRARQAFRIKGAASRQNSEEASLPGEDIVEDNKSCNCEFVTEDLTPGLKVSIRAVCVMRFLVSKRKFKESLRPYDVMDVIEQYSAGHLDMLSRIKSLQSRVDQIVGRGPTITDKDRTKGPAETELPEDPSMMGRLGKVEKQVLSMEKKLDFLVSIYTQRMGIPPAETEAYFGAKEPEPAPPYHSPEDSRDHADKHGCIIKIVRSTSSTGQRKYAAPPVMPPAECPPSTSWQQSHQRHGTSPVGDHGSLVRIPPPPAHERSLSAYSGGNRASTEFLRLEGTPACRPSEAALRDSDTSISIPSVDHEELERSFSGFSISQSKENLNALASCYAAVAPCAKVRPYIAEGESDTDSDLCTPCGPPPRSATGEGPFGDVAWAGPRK
# KCNQ2 enhance – potentiators of rat KCNQ2 potassium channel | CHO-K1 KCNQ2, FluxOR thallium flux fluorescence; active compounds read high | 310,000 compounds, 0.54% hits | Potassium voltage-gated channel subfamily KQT member 2 (Rattus norvegicus), O88943 | B-score at 10 µM | AID 2239, 2010;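 active = fluorescence ratio B-score at least 3 SD of library B-scores, with initial fluorescence B-score within 3 of them, cut at about 5.3 in these data; same plate scores as AID 2156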;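 note: B-score of peak minus minimum over baseline fluorescence ratio after K+ and Tl+ stimulus; positive B-score means potentiation of KCNQ2 with more thallium influx and brighter signal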
# Kir21 conf inh – mouse Kir2.1 channel blockers, retest, confirmation, cell-based, FluxOR thallium flux, duplicate. shares compounds with KCNQ2 enhance. AID 2032, 2009. Tl flux remaining, % of negative control (active compounds read low), % at 10 µM. Kir2.1-expressing cells, FluxOR thallium flux fluorescence; active compounds read low. 2,300 compounds, 41% hits;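 active = Primary-screen hit whose thallium flux fell at least 3 control SD below untreated wells in both duplicates, with normal baseline fluorescence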;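 note: 0% = blank wells without stimulus and 100% = stimulated no-compound controls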
# HEK293 ctr – alters thallium flux in parental HEK293 cells, Kir2.1 counter-screen. FluxOR signal as % of negative control (100 = no effect), % at 10 µM. shares compounds with KCNQ2 enhance. 2,300 compounds, 19% hits. FluxOR thallium flux fluorescence; 0% = unstimulated blank wells;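 active = dye signal at least 3 control SD above or below untreated wells in both duplicates, raw fluorescence within 3, either direction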;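 note: percent is based on the flux ratio of peak minus minimum fluorescence over baseline F0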
# CHO-K1 Tl ctr – nonspecific thallium flux increase in parental CHO-K1, confirmation, counter-screen for KCNQ2 potentiator project, cell-based, FluxOR thallium flux, duplicate; shares compounds with KCNQ2 enhance; parental CHO-K1 cells, FluxOR thallium flux fluorescence; zero = vehicle mean+3SD, 100% = vehicle-minus-blank window; activity increase over 3SD of controls, % at 10 µM; 1,200 compounds, 43% hits;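 active = signal rise of at least 3 SD above the untreated control mean, in both duplicate wells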;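 note: counter screen of KCNQ2 potentiator hits so any rise reflects channel-independent effects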
# KCNQ1 pot spec – human KCNQ1 channel potentiation off-target, confirmation, selectivity assay for KCNQ2 potentiator project, cell-based, CHO, FluxOR thallium flux; 1,200 compounds, 28% hits; CHO KCNQ1 stable, FluxOR thallium flux fluorescence; beyond 3SD, as % of vehicle-control signal; shares compounds with KCNQ2 enhance; AID 2283, 2010; activation over 3SD threshold, % at 10 µM;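 active = fluorescence ratio rise of at least 3 SD of vehicle wells above their mean, in both replicate wells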;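 note: 0% = vehicle mean plus 3 SD and 100% = vehicle minus unstimulated blank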
# KCNQ2 pot conf – rat KCNQ2 channel potentiators, confirmation, cell-based, CHO, FluxOR thallium flux, duplicate | 1,200 compounds, 68% hits | potentiation, less the hit threshold, % at 10 µM | CHO-KCNQ2 cells, FluxOR thallium flux fluorescence | shares compounds with KCNQ2 enhance;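 active = fluorescence ratio rising 3 SD or more over the vehicle control mean in both replicates, plus primary screen hit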;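 note: peak minus minimum thallium fluorescence divided by baseline after K/Tl stimulus; 0% = vehicle mean plus 3 SD and 100% = vehicle minus unstimulated blank difference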
# Kir21 spec – mouse Kir2.1 channel activation off-target, confirmation, selectivity assay for KCNQ2 potentiator project, cell-based, HEK293, FluxOR thallium flux; shares compounds with KCNQ2 enhance; HEK293 Kir2.1, FluxOR thallium flux fluorescence; activity over 3SD threshold, % at 10 µM; 1,200 compounds, 2% hits;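 active = fluorescence ratio rise of at least 3 SD above the vehicle-control mean, seen in both replicates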;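 note: 0% = vehicle mean plus 3 SD and 100% = vehicle minus no-stimulus blank window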
# KCNQ2 W236L pot – potentiators of retigabine-insensitive KCNQ2 W236L, mechanism study for KCNQ2 potentiator project, cell-based, rat KCNQ2 W236L, CHO, automated patch clamp; 940 compounds, 10% hits; automated patch clamp current; shares compounds with KCNQ2 enhance; current increase over 3SD of negative controls (%), active compounds read high, % at 25 µM;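 active = current increase at least 3 SD of the untreated controls above them in both duplicate recordings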
# Active calls of the source: *; i = inactive; x = no result shown.
SMILES,KCNQ2 block,KCNQ2 enhance,Kir21 conf inh,HEK293 ctr,others
CCCn1c(SCc2ccon2)nc2ccccc2c1=O,i,0.07,x,x,
N=c1c2c3c(sc2ncn1Cc1ccco1)CCCCC3,i,0.74,x,x,
O=C(NC(=S)Nc1nc2ccc(F)cc2s1)c1ccco1,i,13*,i,i,CHO-K1 Tl ctr=-16;KCNQ1 pot spec=-33;KCNQ2 pot conf=26*;Kir21 spec=-33;KCNQ2 W236L pot=i
Cc1cccc(C)c1OCC(O)CN1CCc2ccccc2C1 (stereo not given),i,x,x,x,
Cc1ccc(NC(=O)CN(C)CC(=O)Nc2ccccc2-c2ccccc2)cc1,i,x,x,x,
O=C(Nc1ccccc1[N+](=O)[O-])C1COc2ccccc2O1 (stereo not given),i,x,x,x,
COC(=O)c1ccc(NC(C)C(=O)OC)c([N+](=O)[O-])c1 (stereo not given),i,1.3,x,x,
CC(=O)c1ccc(N(C(=O)CNC(=O)c2cccs2)C(C(=O)NCC2CCCO2)c2ccccc2)cc1 (stereo not given),i,0.47,x,x,
COc1cc(CN2CCCC(CO)(Cc3ccccc3C)C2)cc2c1OCO2 (stereo not given),i,x,x,x,
COc1ccc(S(=O)(=O)N(C)C)cc1NC(=O)COC(=O)c1nc2nccc(C)n2n1,i,1.2,x,x,
Cc1cc(C)c2nc(SC3CCOC3=O)cc(C)c2c1 (stereo not given),i,0.27,x,x,
Cc1ccc(N(Cc2ccccc2F)S(C)(=O)=O)cc1C,i,x,x,x,
COc1cccc(C(=O)N2CCN(C(=O)COc3ccc4ccccc4c3)CC2)c1,i,0.01,x,x,
CCOC(=O)C1=C(C)N(C)C(=O)NC1c1cc2c(cc1[N+](=O)[O-])OCO2 (stereo not given),i,x,x,x,
Cc1cc(NC(=O)c2cccs2)ncc1NC(=O)C(C)C,i,x,x,x,
Cc1ccc(CNC(=O)C(=O)NCC2OCCCN2S(=O)(=O)c2ccc(F)cc2)cc1 (stereo not given),i,x,x,x,
CCOC(=O)c1sc(-c2ccccn2)nc1C,i,x,x,x,
N#CC(Cc1ccccc1)(Cc1ccccc1)C(=O)NN,i,x,x,x,
O=C(O)c1ccccc1N/C=C\[N+](=O)[O-],i,x,x,x,
COc1cc(Cl)cc2c1Sc1ccccc1/C2=C/CCN(C)C,-7*,-7,36%*,i,
Cc1ccc(CC(=O)NCC2CCCCC2)cc1,i,7.5*,i,i,CHO-K1 Tl ctr=47*;KCNQ1 pot spec=-26;KCNQ2 pot conf=-11;Kir21 spec=-23
CCCCn1c(N)c(N(CCOC)C(=O)COC(=O)CCOc2ccccc2)c(=O)[nH]c1=O,i,x,i,i,
CNC(=O)CSCc1cnn(-c2ccccc2)c1-n1cccc1,i,0.39,x,x,
CCC(C)C(=O)Nc1nnc(CCc2ccccc2)s1 (stereo not given),i,x,x,x,
CCCC(C(=O)NCCC(C)C)N(Cc1ccccc1Cl)C(=O)c1snc(C(N)=O)c1N (stereo not given),i,2,x,x,
SMILES,KCNQ2 block,KCNQ2 enhance,Kir21 conf inh,HEK293 ctr,others
O=C(CCNS(=O)(=O)c1ccccc1C(F)(F)F)NNC(=O)C1COc2ccccc2O1 (stereo not given),i,x,x,x,
COc1ccc(N2C(=O)/C(=C\c3ccco3)N=C2SCC(=O)N(C(C)C)C(C)C)cc1Cl,i,x,x,x,
Cn1c(=O)[nH]c2ccc([N+](=O)[O-])nc21,i,x,x,x,
COc1ccc(NC(=O)CCCC(=O)c2ccccc2)c(OC)c1,i,x,x,x,
COc1ccc(OCCCC(=O)N2CCN(S(=O)(=O)c3cccc(F)c3)CC2)cc1,i,x,x,x,
CCC(=O)c1ccc(OCC(=O)OC(C)C(=O)NCc2ccc3c(c2)OCO3)cc1 (stereo not given),i,x,x,x,
Fc1ccccc1CNCCC(Cc1ccccc1)c1ccc2c(c1)OCO2 (stereo not given),i,x,40%*,77%*,
COc1cc(C(=O)NNc2nc3cc4c(cc3s2)OCO4)cc(OC)c1OC,i,12*,i,i,CHO-K1 Tl ctr=-4;KCNQ1 pot spec=-41;KCNQ2 pot conf=-9;Kir21 spec=-33
CCCCCCNC(=O)CC(c1ccccc1)c1cc(Br)ccc1O (stereo not given),i,29*,i,i,CHO-K1 Tl ctr=-3;KCNQ1 pot spec=-28;KCNQ2 pot conf=64*;Kir21 spec=-43;KCNQ2 W236L pot=i
O=C(CSCc1cnn(-c2ccccc2)c1-n1cccc1)NCc1cccs1,i,x,i,i,
S=c1nc[nH]c2c1cnn2-c1ccccc1,i,10*,i,162%*,CHO-K1 Tl ctr=32*;KCNQ1 pot spec=-9;KCNQ2 pot conf=2.7*;Kir21 spec=-37;KCNQ2 W236L pot=i
Cc1ccc(C(C)NC(=O)c2ccc3c(c2)OCO3)cc1C (stereo not given),i,10*,i,i,CHO-K1 Tl ctr=-17;KCNQ1 pot spec=-2;KCNQ2 pot conf=52*;Kir21 spec=-32;KCNQ2 W236L pot=i
CN(C)CCCn1cnc2c(c1=N)C(c1ccccc1)c1ccc3ccccc3c1O2 (stereo not given),i,x,i,i,
CCc1ccccc1NC1=NCC(=O)N1Cc1ccc(OC)cc1,i,x,x,x,
O=C1COc2ccc(C(=O)COC(=O)/C=C/c3ccc(Br)o3)cc2N1,i,0.52,x,x,
CC(C)(C)C(=O)Nc1cccc(OC(F)(F)C(F)Cl)c1 (stereo not given),i,5.8*,i,i,CHO-K1 Tl ctr=-15;KCNQ1 pot spec=11*;KCNQ2 pot conf=30*;Kir21 spec=-40;KCNQ2 W236L pot=i
CCOC(=O)c1sc(=S)n(-c2ccccc2)c1NC(C)=O,i,7.5*,x,x,CHO-K1 Tl ctr=35*;KCNQ1 pot spec=3.6*;KCNQ2 pot conf=7.8*;Kir21 spec=-61;KCNQ2 W236L pot=i
Oc1c(Br)cc(Br)cc1CNc1cccc2cccnc12,i,8.8*,i,i,CHO-K1 Tl ctr=2.2*;KCNQ1 pot spec=-26;KCNQ2 pot conf=-20;Kir21 spec=-26
